Compounds without any hit were thinned out: in the full panel of roughly 83,000, 20% have a hit.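 The endpoint reported here, percent growth, reads 100 for growth as untreated, 0 for no net growth and -100 for all cells dead.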 A number with no mark means an inactive call. The source made the active and inactive calls. How the source made its calls: active means growth percent below 10; inactive means the rest.
The molecules below were run on MDA-MB-468 breast (assay: NCI-60 one-dose screen, 48 h (100 = growth as untreated, 0 = no growth, -100 = all killed)). Details: 10 µM unless noted.
Work on `Cc1cccc(-c2nc(C(C)C)sc2-c2ccnc(NCCCNS(=O)(=O)c3ccc(Cl)cc3)c2)c1` yielded a growth of 55.2%.
`COc1ccc(C(=O)Nc2ncc(Cc3ccccc3Cl)s2)cc1` showed a growth of 24.7%.
With `Cn1cc(-c2nnc(-c3ccccc3)s2)c2cc(Br)cnc21` the growth was 59.4%.
For `O=C1OC(Oc2ccccc2)(c2ccccc2)c2ccccc21` (configuration not stated), the growth was 112%.
In the case of `CN(C)C1=NCCN1`, the growth is reported as 108%.
For `Fc1cnc(NC2CC2)nc1-c1cnc2ccc(N3CCOCC3)cn12`, the growth was -29.6% (active).
For `COCCn1cc(-c2csc(-c3c[nH]c4ccccc34)n2)c2cccnc21`, the growth was -6.7% (active).
Work on `Cc1n[nH]c(=O)n(/N=C\c2c[nH]c3ccccc23)c1=O` yielded a growth of 106%.
For `O=C(Nc1cccc(-n2ccc3c(NC(=O)c4ccccc4)nccc32)c1)c1cc(N2CCOCC2)cc(C(F)(F)F)c1`, the growth was -32.3% (active).
In the case of `C#C[C@]1(O)CC[C@H]2[C@@H]3CC=C4c5sc(Nc6ccncc6)nc5CC[C@]4(C)[C@H]3CC[C@@]21C`, the growth is reported as -26.2% (active).
Work on `N=C1CCC(=N)c2c1c(O)c1ccccc1c2O` yielded a growth of 93.7%.
With `N#Cc1ncc(Br)c(NC2CCCCCC2)n1` the growth was 91.9%.
With `COC(=O)c1cc(O)c2cc3c(cc2c1-c1cc(OC)c(OC)c(OC)c1)OCO3` the growth was -8.52% (active).
`O=C1CC[C@@H]2CCCC[C@@H]2C1` gave a growth of 125%.
Molecule `O=C(CCCCCCN1CC(=O)N2[C@@H](C3CCCCC3)c3[nH]c4ccccc4c3C[C@H]2C1=O)NO` has a growth of 64.3%.
In the case of `Cc1cc(Nc2ncnc3ccc(NC4=NC(C)(C)CO4)cc23)ccc1Oc1ccn2ncnc2c1`, the growth is reported as -60.6% (active).
In the case of `COc1cc(C(=O)c2cc(C(C)=O)c3ccc(C)cn23)cc(OC)c1OC`, the growth is reported as -2.89% (active).
In the case of `CN(C)c1ccc(N=Nc2ccccn2)c(O)c1`, the growth is reported as 3.89% (active).
`COc1ccc(C2NC3=C(CCCC3)C(C#N)(C#N)C2(C#N)C#N)cc1` (configuration not stated) gave a growth of 58%.
`O=C(OCc1ccc2c(Br)cc(Br)c(O)c2n1)c1cc2ccccc2[nH]1` was tested, and the growth was -73.2% (active).
`O/N=C1\c2ccccc2-c2ccc(Br)cc21` was tested, and the growth was 108%.
With `Nc1cc(-c2c[nH]c3ccc(Br)cc23)nc2cc(-c3c[nH]c4ccc(Br)cc34)nn12` the growth was -4.03% (active).
`O=Nc1c(-c2cccc([N+](=O)[O-])c2)nc2ncccn12` showed a growth of 17.4%.
With `CC[C@@H]1NC(=O)[C@H]([C@H](O)[C@H](C)C/C=C/c2ccc(CN3C(=O)C(C)=C(C)C3=O)cc2)N(C)C(=O)[C@H](C(C)C)N(C)C(=O)[C@H](CC(C)C)N(C)C(=O)[C@H](CC(C)C)N(C)C(=O)[C@@H](C)NC(=O)[C@H](C)NC(=O)[C@H](CC(C)C)N(C)C(=O)[C@H](C(C)C)NC(=O)[C@H](CC(C)C)N(C)C(=O)CN(C)C1=O` the growth was 53.1%.
In the case of `Cc1c(Cl)c(C)c(Cc2c(C)c(Cl)c(C)c(Cl)c2O)c(O)c1Cl`, the growth is reported as -8.25% (active).
Work on `CC1(C)OC(=O)C(=Cc2cccc(Br)c2)C(=O)O1` yielded a growth of 111%.
`Nc1nc(CSc2n[nH]c(N)n2)nc(Nc2ccccc2)n1` showed a growth of 108%.
`O=CN1N=C(c2ccc(Cl)cc2)CC1c1cccc(Nc2ccnc3cc(C(F)(F)F)ccc23)c1` (configuration not stated) was tested, and the growth was 32.9%.
Molecule `O=C(Nc1ccc(C23CC4CC(CC(c5ccccc5)(C4)C2)C3)cc1)c1cccs1` has a growth of 38.6%.
Work on `Cc1c(C(=O)/C=C/Nc2c(Cl)cc(S(N)(=O)=O)cc2Cl)sc2nc3ccccc3n12` yielded a growth of 102%.
`COC(=O)c1ccc(-n2cc(CCCOS(=O)(=O)c3ccc(F)cc3)nn2)cc1` showed a growth of 108%.
`C=C1C(=O)O[C@H]2[C@H]1CC/C(COC(=O)C(=O)c1c[nH]c3ccccc13)=C\CC[C@@]1(C)O[C@@H]21` was tested, and the growth was -59.8% (active).
For `NCCCNc1nc2ccccc2c2c(=O)c3cccc(Cl)c3sc12`, the growth was -80.2% (active).
For `CCOC(=O)/C=C1\SC(=Nc2ccc(C#N)cc2)N(CCN2C(=O)/C(=C/C(=O)OCC)SC2=Nc2ccc(C#N)cc2)C1=O`, the growth was 55.3%.
`O=C(c1ccccc1)N(C(=O)c1ccccc1)N1CCCC1` was tested, and the growth was 108%.
`O=C1c2cccnc2C(=O)c2c1c(C(=O)OCCN1CCCCC1)c1ccccn21` was tested, and the growth was -16.6% (active).
With `COc1ccc(C(=O)c2cc(OC)c(OC)c(OC)c2)cc1/C=C/C(=O)c1ccc2c(c1)OCO2` the growth was 9.38% (active).

Reference: PubChem BioAssay (NCI)
